Screen size: about 48,000 compounds; about 13,000 (27%) showed an effect of 50% or more. The list shows a part of the results.
Each compound was assayed on Wolbachia pipientis (assay: Anti-Wolbachia Cell-Based Screen). Settings: 5 µM.
Format: functional
Set-up: scale not given: in the data most compounds retested in dose-response had high values

Row | SMILES | Percent Effect
1 | CCOC(=O)c1cc2c(=O)[nH]c(=O)n(CCc3ccccc3)c2nc1C | -3.034%
2 | Cc1ccc(C(=O)N2CC[C@@]3(O)CCN(C(=O)N(C)C)C[C@H]3C2)cc1Cl | -5.057%
3 | COc1ccnc(N2CCN(C(C)c3nc(C)no3)CC2)n1 (centres undefined) | -3.819%
4 | Cc1ccc(C(=O)N2C[C@H](OCc3cccnc3)[C@H]3COC[C@H]32)cn1 | 93.92%
5 | COc1ccccc1OCCN1CCCC(c2cc(C(N)=O)[nH]n2)C1 (centres undefined) | -3.836%
6 | CCn1cc(NC(=O)NCC(C)(C)N2CCc3ccccc3C2)cn1 | 107.6%
7 | Cc1ccccc1CS(=O)(=O)c1nnc(C(C)NC(=O)OC(C)(C)C)o1 (centres undefined) | 85.24%
8 | CC(C)c1noc(CN(Cc2cccs2)C2CC2)n1 | 16.09%
9 | Cn1cccc1C(=O)N1CCCN(CCCc2ccccc2)CC1 | 5.768%
10 | Cc1nc(CN2CCCCC2CCc2cccs2)co1 (centres undefined) | 96.55%
11 | CCCc1cc(CNc2cc(CCC)nc3ccnn23)on1 | -13.04%
12 | CCOCC1CC2(CCN(Cc3ccccn3)CC2)CO1 (centres undefined) | -6.984%
13 | CNC(=O)[C@@H]1C[C@@H](NC(=O)c2ccc(OC)o2)CN1Cc1sccc1C | 3.708%
14 | Cc1nc2c(c(N(C)CC3Cc4ccccc4CN3C)n1)CCNCC2 (centres undefined) | -8.073%
15 | Cc1[nH]c2c(F)cccc2c1CC(=O)NCCCc1csc(N)n1 | -2.894%
16 | CC(C)c1noc(CCCC(=O)NC(C)c2nnc3n2CCC3)n1 (centres undefined) | -3.557%
17 | CC(C)c1cc(NCC2(N(C)C)CCCC2)ncn1 | -5.055%
18 | Cc1nc[nH]c1CN1CCCC(CNC(=O)c2ccncn2)C1 (centres undefined) | -3.697%
19 | O=C1CCC2(CCCN(C(=O)Cc3ccccn3)C2)N1 (centres undefined) | -49.82%
20 | CCc1ccc(C2CC(=O)Nc3c2c(=O)n(C)c2ncnn32)cc1 (centres undefined) | 109.5%
21 | CCn1nccc1CNc1[nH]cnc2nc(C)nc1-2 | 100.2%
22 | O=C1CC2(CCN(CC3CC3)CC2)CN1Cc1cc(F)cc(F)c1 | 122.7%
23 | COc1ccc(CN[C@@H]2CO[C@H](CNC(=O)NC(C)C)[C@H]2O)cc1 | 1.543%
24 | CC(C)(C)OC(=O)N1CCCN(Cc2ccon2)c2ccccc21 | 7.757%
25 | Cc1cc(C)n(CC2CN(Cc3cscn3)CCO2)n1 (centres undefined) | -9.283%

Row | SMILES | Percent Effect
26 | CN(C(=O)CSc1ncc[nH]1)C1CC1 | 109.9%
27 | COC(=O)c1cccc2nc([C@H]3CCN(Cc4ccccc4)C3)oc12 | -1.952%
28 | Cc1ccc(C(=O)N(Cc2ccc(F)cc2)C2CC2)c(=O)[nH]1 | -2.478%
29 | CNC(=O)COC1COC2(CCN(c3ccc(C)nn3)CC2)C1.O=C(O)C(F)(F)F (centres undefined) | -17.84%
30 | CCCC(C)NC1CCN(c2ccc(-n3ccnc3C)cc2)CC1 (centres undefined) | -8.3%
31 | CC(C)n1ccnc1CN1CCCN(C(=O)c2nccnc2N)CC1 | 3.581%
32 | Cn1c2c(c(=O)n1C)CN(C(=O)c1cnccn1)CCC2 | 106.7%
33 | O=C(NCc1ccco1)[C@@]12CCO[C@@H]1CCN(C1CCC1)C2.O=C(O)C(F)(F)F | -7.517%
34 | O=C(c1ccco1)N1CCC(n2nc(-c3cccs3)ccc2=O)CC1 | 64.54%
35 | NC(=O)N1CCCC1COC(=O)c1ccc(F)cc1Br (centres undefined) | -14.4%
36 | O=C(Cc1cccc(F)c1)NCCNCc1cccc(O)c1 | -5.303%
37 | Cc1cc(C(=O)NCCN2CCCCC2)nn1C(C)(C)C | 88.73%
38 | CN(C)C(=O)C1CCCN1CCCNC(=O)c1ccccc1F (centres undefined) | 12.21%
39 | COc1ccccc1-c1cc(NC(=O)CCS(=O)(=O)C2CCCC2)[nH]n1 | 7.035%
40 | Cc1cc(C)n(-c2ccnc(N3CCC(C(=O)N4CCCC4)CC3)n2)n1 | 4.916%
41 | Cc1cnn(C2CCCN(C(=O)CN(C)c3cnccn3)C2)c1 (centres undefined) | 6.201%
42 | O=C1NCCCc2c1oc1ccc(O)c(CN3CCOCC3)c21 | 142.2%
43 | Cn1cc(N2CCN(c3ccc(C#N)c(Cl)c3)CC2=O)cn1 | -30.5%
44 | O=C(NCC(O)COc1cccc(F)c1)c1ccoc1 (centres undefined) | 11.74%
45 | Cc1ccccc1C(=O)N1CCC2(CCC(C(=O)NCC3CC3)O2)CC1 (centres undefined) | 104%
46 | Cn1cc(N2CCN(c3ccc(C#N)cc3Br)CC2=O)cn1 | -23.45%
47 | CC[C@H]1CN(S(=O)(=O)c2ccc(OC)cc2)CC[C@H]1CC(=O)O | 6.997%
48 | CCC(CNC(=O)c1nc(=O)[nH][nH]1)Oc1cccc(C(F)(F)F)c1 (centres undefined) | -1.128%
49 | COCC(=O)N1C[C@H]2CC[C@@]3(N=C(c4ccccc4)NC3=O)[C@H]2C1 | -3.823%
50 | O=C(NCc1ccncc1)C1CN(c2nc3ccccc3s2)CCN1 (centres undefined) | 6.015%

Row | SMILES | Percent Effect
51 | Cc1nccn1CCC1CCCCN1Cc1cccc(CCN)c1 (centres undefined) | -7.51%
52 | COCCCC1(CO)CCCN(CCOC)C1 (centres undefined) | 5.578%
53 | CC(C)C(O)CCNC(=O)Nc1cc(F)ccc1-n1cccn1 (centres undefined) | -1.867%
54 | COCCN(Cc1ccccc1)C(=O)c1csc(-c2nnc[nH]2)n1 | 98.7%
55 | Cc1cccc(Nc2cc(C3CCCN(CC(N)=O)C3)ccn2)n1.O=CO.O=CO (centres undefined) | 109.2%
56 | O=C(Cc1cccs1)N1Cc2nc(CN3CCCC3)oc2C1 | 101.2%
57 | COCC(=O)N1CCN(C(=O)C2CCCCC2)[C@@H](C(=O)OC)C1 | -2.41%
58 | O=C1CCCN1C1CCCN(CCn2cc(Cl)cn2)C1 (centres undefined) | 92.68%
59 | Cc1cc(F)ccc1C(=O)N1C[C@@H]2COC[C@]2(CN(C)C)C1.O=C(O)C(F)(F)F | -5.19%
60 | CN(Cc1ccc2c(c1)OCCO2)C(=O)NCCc1cnn(C)c1 | 10.28%
61 | CCn1nnc2c1C(COC)CN(C(=O)COc1ccccc1)C2 (centres undefined) | -1.685%
62 | CC(C)(NCC(=O)NCCC#N)c1ccc2c(c1)OCCO2 | 4.777%
63 | COCCn1ccc2ccc(C(=O)N3CCN(C(C)=O)CC3)cc21 | 108.9%
64 | Cl.Cn1ccnc1N1CCN(C(=O)Cc2ccc(F)cc2)CC1 | 9.363%
65 | CN(C)S(=O)(=O)N1CC[C@@H]2CN(Cc3cnn(C)c3)C[C@@H]2C1 | -2.262%
66 | O=C(c1ccc2c(c1)OCO2)N1CCN(c2cnccn2)CC1 | -2.532%
67 | CCC(CNC(=O)c1ccc(Br)o1)N1CCc2ccccc2C1 (centres undefined) | -5.246%
68 | COCc1noc(-c2ccc(N(C)Cc3nccs3)nc2)n1 | 22.14%
69 | CC(NCc1ccc(C(C)(C)C)cc1)c1ccc(S(C)(=O)=O)cc1 (centres undefined) | 2.046%
70 | O=C(O)C(F)(F)F.O=C(c1ccco1)N1CCCC2(CN(Cc3cccs3)CCO2)C1 (centres undefined) | 7.002%
71 | COc1ccccc1C(C)CC(=O)N1CCCS1(=O)=O (centres undefined) | -3.86%
72 | Cc1nc(N2CCC3(CCCN(C(C)C)C3=O)C2)c2sccc2n1 (centres undefined) | -8.987%
73 | c1ncn(CC2CCCCN2Cc2noc(C3CC3)n2)n1 (centres undefined) | -14.69%
74 | CN1CCN(C2CCN(Cc3nc(-c4ccoc4)no3)CC2)C1=O | 101.9%
